What all share (assay): Primary Screen for Target Class Profiling of Small Molecule Inhibitors of Methyltransferases
In assay [1] the target is Catechol O-methyltransferase (Homo sapiens) (UniProt P21964). To be noted: purified enzyme, MTase-Glo SAH luminescence; activity change, negative = inhibition: at 40 µM, stronger effect = lower value; outcome: 40 uM. From the text: (§1) PI: Matthew D. Hall Ph.D. and Quinlin M. Hanson Ph.D.
(§2) National Center for Advancing Translational Sciences (NCATS)
(§3) National Institute of Health (NIH), Rockville, MD
(§4) Target class profiling (TCP) is a chemical biology approach amenable to investigating understudied biological targets. TCP is achieved by developing a generalizable assay platform and applying it to screen a curated set of compound libraries against representative members of a target class. Small molecule methyltransferases (SMMTase) are a subclass of methyltransferase that act on metabolites to modulate signaling pathways, metabolize xenobiotics, or balance the available methyl pool. We screened four curated libraries totaling 27,574 unique compounds against the SMMTases nicotinamide N-methyltransferase (NNMT), phenylethanolamine N-methyltransferase (PNMT), histamine N-methyltransferase (HNMT), glycine N-methyltransferase (GNMT), catechol O-methyltransferase (COMT), and guanidinoacetate N-methyltransferase (GAMT). The data generated by this TCP can be leveraged for informed tool molecule development. For example, in the associated publication we identified a chemotype of HNMT-selective inhibitors. Additionally, we identified a putative SMMTase-selective inhibitor with potential as a tool molecule for studying broader methyltransferase biology.
(§5) High-through put screening assays were developed at the National Center for Advancing Translational Science (NCATS) for the enzymes NNMT, PNMT, HNMT, GNMT, COMT, and GAMT. Enzymatic activity was measured as a function of SAM cofactor conversion using the MTase Glo kit (Promega) for all enzymes. All assays were performed in 1536-well format with substrates and SAM concentrations at KM values. Enzyme concentration and assay timing were optimized for 10-20% SAM conversion. Initial screening of 27,574 compounds was done as single-point assays using the highest compound concentration (40 uM). […] These compounds were replated in 11-point dose response and assayed against NNMT, PNMT, HNMT, GNMT, COMT, GAMT, and a counter-assay. The IC50 and efficacy (maximal response) values were determined for each dose-response curve. These values are also accounted for in the area under the curve (AUC) values.
(§6) PROTOCOL TABLE (as described by Inglese J, Shamu CE and Guy RK. 2007)
(§7) SEQUENCE No. (e.g., 1, 2, 3, etc.); […] (e.g., Cells, Incubation, Reagent, etc.); VALUE; DESCRIPTION.
(§8) 1; Reagent; 2 uL; SMMTase Enzyme (2x) in reaction buffer, columns 1- 48.
(§9) 2; Reagent; 1 uL; SAM (4x) in reaction buffer, columns 1-48.
(§10) 3; Controls; 23 nL; DMSO in column 4; sinefungin in DMSO (0 uM - 40 uM) in 7-point 1:2 dilution series (n = 2) in column 2.
(§11) 4; Compounds; 23 nL; Columns 5-48.
(§12) 5; Reagent; 1 uL; Substrate (4x) in reaction buffer, columns 2-48.
(§13) 6; Time; 20-30 min; Incubation.
(§14) 7; Reagent; 1 uL; MTase-Glo reagent (5X), columns 1-48.
(§15) 8; Time; 30 min; Incubation.
(§16) 9; Reagent; 5 uL; MTase-Glo Detection reagent, columns 1-48.
(§17) 10; Time; 30 min; Incubation, luminescence evolution.
(§18) 11; Detection; Luminescence; ViewLux uHTS Microplate Imager (PerkinElmer).
(§19) NOTES (numbers refer to Sequence numbers above)
(§20) 1, 2, 5. White Medium Binding Greiner 1536-well plates (Cat #789175-F, Greiner Bio-One, Monroe, NC); Reaction buffer: 50 mM Tris, pH 8.0, 3 mM MgCl2, 1 mM EDTA, 50 mM NaCl, 1 mM DTT, and 0.1 mg/mL BSA. Evaporation was prevented by covering assay plates with metal lids containing holes to allow gas diffusion.
(§21) 1. Six SMMTase were profiled: HNMT, GNMT, PNMT, COMT, NNMT, GAMT
(§22) 5. The corresponding substrate was used for each enzyme: HNMT - 5.3 uM Histamine; GNMT - >500 uM Glycine; PNMT - 16.2 uM Norephinephrine; COMT - 13.7 uM Norephinephrine; NNMT - 3.8 uM Nicotinamide; GAMT - 2.5 uM Guanidinoacetate.6, 8, 10. Room temperature
(§23) 6. Final reaction conditions: 10 nM COMT, 5 uM SAM, 15 uM norepinephrine, 50 mM Tris, pH 8.0, 3 mM MgCl2, 1 mM EDTA, 50 mM NaCl, 1 mM DTT, and 0.1 mg/mL BSA; refer to tables 2 and S1 for specific timing.
8. […]

Assay [2] addresses Glycine N-methyltransferase (Homo sapiens) (UniProt Q14749). To be noted: purified enzyme, MTase-Glo SAH luminescence; measured here: GNMT inhibition; at 40 µM; stronger effect = lower value.
Excerpt: as §1, §2, §3, §4, §5, §6, §7, §8, §9, §10, §11, §12, §13, §14, §15, §16, §17, §18, §19, §20, §21, §22, §23
8. […]

Assay [3] deals with Guanidinoacetate N-methyltransferase (Homo sapiens) (UniProt Q14353). Conditions: purified enzyme, MTase-Glo SAH luminescence; measured here: GAMT inhibition; at 40 µM; stronger effect = lower value.
Excerpt: as §1, §2, §3, §4, §5, §6, §7, §8, §9, §10, §11, §12, §13, §14, §15, §16, §17, §18, §19, §20, §21, §22, §23
8. […]

Assay [4] concerns the target Histamine N-methyltransferase (Homo sapiens) (UniProt P50135). Conditions: purified enzyme, MTase-Glo SAH luminescence; measured here: HNMT inhibition; at 40 µM; stronger effect = lower value.
Excerpt: as §1, §2, §3, §4, §5, §6, §7, §8, §9, §10, §11, §12, §13, §14, §15, §16, §17, §18, §19, §20, §21, §22, §23
8. […]

Assay [5] deals with Nicotinamide N-methyltransferase (Homo sapiens) (UniProt P40261). Conditions: purified enzyme, MTase-Glo SAH luminescence; measured here: NNMT inhibition; at 40 µM; stronger effect = lower value.
Excerpt: as §1, §2, §3, §4, §5, §6, §7, §8, §9, §10, §11, §12, §13, §14, §15, §16, §17, §18, §19, §20, §21, §22, §23
8. […]

Assay [6] addresses Phenylethanolamine N-methyltransferase (Homo sapiens) (UniProt P11086). Conditions: purified enzyme, MTase-Glo SAH luminescence; measured here: PNMT inhibition; at 40 µM; stronger effect = lower value.
Excerpt: as §1, §2, §3, §4, §5, §6, §7, §8, §9, §10, §11, §12, §13, §14, §15, §16, §17, §18, §19, §20, §21, §22, §23
8. […]

This note sets out measurements from PubChem BioAssay AID1745853 (National Center for Advancing Translational Sciences (NCATS), 2022).

SMILES strings stand for the structures. About 970 (3.9%) of roughly 25,000 compounds were called active. Inconclusive results (about 8%) are left out. No rule for the calls is given here. Many of the other results were omitted from the sample, so actives are more common in it than they were.
% is scaled to controls: 0 for no effect and ±100 for the full control effect.

Glycine N-methyltransferase (Homo sapiens), sequence (Q14749 whole entry, looked up): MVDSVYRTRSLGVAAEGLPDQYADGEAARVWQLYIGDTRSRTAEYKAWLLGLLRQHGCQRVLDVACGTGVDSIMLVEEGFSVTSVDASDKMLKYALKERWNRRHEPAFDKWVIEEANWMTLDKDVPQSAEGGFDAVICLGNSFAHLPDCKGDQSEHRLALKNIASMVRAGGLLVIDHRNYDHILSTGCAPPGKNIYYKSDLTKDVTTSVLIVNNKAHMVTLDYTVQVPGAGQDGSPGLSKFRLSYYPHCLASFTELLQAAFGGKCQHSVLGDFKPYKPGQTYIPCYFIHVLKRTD
Histamine N-methyltransferase (Homo sapiens), sequence (P50135 whole entry, looked up): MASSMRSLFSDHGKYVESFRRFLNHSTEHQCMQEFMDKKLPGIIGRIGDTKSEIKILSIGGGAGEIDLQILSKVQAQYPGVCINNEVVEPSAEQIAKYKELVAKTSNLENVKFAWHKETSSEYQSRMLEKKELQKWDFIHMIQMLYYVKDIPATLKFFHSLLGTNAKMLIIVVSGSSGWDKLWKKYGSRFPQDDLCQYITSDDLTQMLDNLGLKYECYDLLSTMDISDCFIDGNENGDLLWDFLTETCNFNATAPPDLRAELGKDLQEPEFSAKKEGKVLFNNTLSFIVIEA
Catechol O-methyltransferase (Homo sapiens), sequence (P21964 whole entry, looked up): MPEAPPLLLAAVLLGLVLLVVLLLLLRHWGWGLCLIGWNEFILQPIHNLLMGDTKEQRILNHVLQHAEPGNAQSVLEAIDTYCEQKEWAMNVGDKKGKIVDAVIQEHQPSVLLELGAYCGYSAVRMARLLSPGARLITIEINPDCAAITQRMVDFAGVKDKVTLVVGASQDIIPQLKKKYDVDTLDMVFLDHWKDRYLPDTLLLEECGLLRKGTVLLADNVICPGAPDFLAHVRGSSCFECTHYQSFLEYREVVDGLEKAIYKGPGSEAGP
Phenylethanolamine N-methyltransferase (Homo sapiens), sequence (P11086 whole entry, looked up): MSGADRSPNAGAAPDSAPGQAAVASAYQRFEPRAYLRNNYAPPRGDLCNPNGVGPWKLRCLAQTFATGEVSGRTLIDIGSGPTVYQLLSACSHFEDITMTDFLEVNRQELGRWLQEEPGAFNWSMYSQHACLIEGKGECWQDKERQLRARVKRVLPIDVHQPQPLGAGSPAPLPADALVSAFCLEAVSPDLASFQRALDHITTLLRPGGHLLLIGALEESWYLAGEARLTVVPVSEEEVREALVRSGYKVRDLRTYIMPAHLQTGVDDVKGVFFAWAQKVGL
Nicotinamide N-methyltransferase (Homo sapiens), sequence (P40261 whole entry, looked up): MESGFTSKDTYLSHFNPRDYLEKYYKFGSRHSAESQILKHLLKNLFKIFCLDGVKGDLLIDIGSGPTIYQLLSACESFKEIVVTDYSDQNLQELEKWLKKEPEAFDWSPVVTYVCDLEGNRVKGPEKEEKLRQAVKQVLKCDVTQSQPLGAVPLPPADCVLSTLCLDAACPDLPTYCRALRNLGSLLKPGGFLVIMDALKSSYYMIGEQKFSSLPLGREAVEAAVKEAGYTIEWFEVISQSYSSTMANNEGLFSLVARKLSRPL

Take `CC(C)(C)c1ccc(C(=O)Nc2cc(Cl)c(Br)cc2C(=O)O)cc1`: the activity change, negative = inhibition in assay [1] is -7.23% (active); in assay [2], -49.9%; in assay [3], -17.8%; in assay [4], -39.8%; in assay [5], -69%; in assay [6] it was -27.1%.
Regarding `CC1CCC(Nc2nc3c(-c4cccc(F)c4)nnn3c3ccccc23)CC1` (configuration not stated), the activity change, negative = inhibition was -4.07% (inactive) in assay [1]; 0.278% in assay [2]; 0% in assay [3]; -0.849% in assay [4]; -6.58% in assay [5]; -5.44% in assay [6].
In the case of `Cc1ccc(COc2ccc3c(-c4ccccc4)cc(=O)oc3c2)cc1`, the activity change, negative = inhibition was 1.55% (inactive) in assay [1]; -1.02% in assay [2]; 8.91% in assay [3]; 3.98% in assay [4]; 6.08% in assay [5]; -3.92% in assay [6].
With `CCCCNC(=O)CCc1nnc2n(CC(C)C)c(=O)c3ccccc3n12`, the activity change, negative = inhibition is 3.12% (inactive) in assay [1]; -1.98% in assay [2]; 4.49% in assay [3]; 5.26% in assay [4]; 4.71% in assay [5]; -0.917% in assay [6].
Regarding `N#CSc1cc(SC#N)c(N)nc1N`, the activity change, negative = inhibition in assay [1] was -62.1% (active); in assay [2] it was -92.7%; in assay [3], -77.3%; in assay [4], -92.3%; in assay [5] it was -58.6%; in assay [6] it was -40.8%.
Take `CCOC(=O)CC1(NC(=O)N2CCn3cccc3C2Cc2ccccc2)CCCCC1` (configuration not stated): the activity change, negative = inhibition in assay [1] is -25% (inactive); in assay [2] it was -7.26%; in assay [3], -5.73%; in assay [4], -9.85%; in assay [5] it was -17.7%; in assay [6], -40.7%.
On to `CCCCOc1ccc(CNC(=O)c2cc3n(n2)CC(C)(C(=O)NCc2ccccc2)N(C)C3=O)cc1` (configuration not stated), for which the activity change, negative = inhibition was 6.54% (inactive) in assay [1]; 8.47% in assay [2]; 0.793% in assay [3]; 9.19% in assay [4]; 11.5% in assay [5]; 7.21% in assay [6].
`Cc1noc(C)c1S(=O)(=O)NCCC1CN(c2cnn(C)c(=O)c2)CCO1` (configuration not stated): the activity change, negative = inhibition in assay [1] was 4.53% (inactive); in assay [2], -1.17%; in assay [3] it was -2.35%; in assay [4] it was 0.773%; in assay [5], -1.18%; in assay [6], 5.68%.
On to `CCOc1ccc(CNC(=O)c2ncn3c2C(=O)N(C2CC2)C(C)(C(=O)NCc2ccccc2Cl)C3)cc1` (configuration not stated), for which the activity change, negative = inhibition is 11.3% (inactive) in assay [1]; 1.47% in assay [2]; 2.43% in assay [3]; 7.45% in assay [4]; 1.94% in assay [5]; 7.97% in assay [6].
For the molecule `O=C1NC(=NC2CCCC2)C2(CCCN([S+](=O)([O-])c3ccccc3)C2)N1c1cccnc1` (configuration not stated), the activity change, negative = inhibition in assay [1] was -0.276% (inactive); in assay [2] it was -3.99%; in assay [3], -4.94%; in assay [4] it was -1.01%; in assay [5], -11%; in assay [6], -21.7%.
As for `CNC(=O)c1ccccc1Nc1nc(Nc2ccc(N3CCOCC3)cc2OC)ncc1Cl`, the activity change, negative = inhibition in assay [1] is 1.38% (inactive); in assay [2] it was -17.4%; in assay [3] it was 6.33%; in assay [4] it was -0.939%; in assay [5], -26.5%; in assay [6], -6.85%.
On to `COc1ccccc1N1CCN(S(=O)(=O)c2cc3c(cc2C)n(C)c(=O)n3C)CC1`, for which the activity change, negative = inhibition in assay [1] is 8.56% (inactive); in assay [2], 5.66%; in assay [3], 0%; in assay [4], 4.91%; in assay [5] it was -2.8%; in assay [6], 0.426%.
